Laboratory results taken from PubChem BioAssay.
Where “and” joins values, the source holds several entries; their conditions need not be identical. Identical values can stand only once. Inconclusive results are not listed. For some of these results: Results with a measured potency or affinity are listed apart. A structure can be active in one record and inactive in another. Calls of active or inactive are those of the source. Unless noted, no rule for the calls is given here.

What was measured:
[1] = antimalarial activity against Dd2 strain (AID 2302;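 active = growth inhibition above 50% at the single 2 µM test dose, taken to imply half-maximal potency below 2 µM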;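 also: 0% = DMSO untreated growth and 100% = chloroquine plus artemisinin killed control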); details: P. falciparum Dd2 in RBCs, LDH growth readout, 72 h; at 2 µM; stronger effect = higher value
[2] = HepG2 cytotoxicity, primary screen, cytotoxicity control for P. falciparum antimalarial project, cell-based, ATP luminescence (AID 2303;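 active = inhibition above 50%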;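 also: 0% = DMSO wells and 100% = digitonin-killed cells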); details: HepG2 viability, 24-48 h, at 10 µM, stronger effect = higher value
[3] = target: L-lactate dehydrogenase (Plasmodium falciparum (isolate CDC / Honduras)) (UniProt Q27743); test: PfLDH activity inhibition – cell lysate, 3D7 strain, counter-screen for P. falciparum growth inhibition project (AID 2304);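 also: 0% = vehicle and 100% = reference inhibitor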; details: P. falciparum 3D7 crude extract, LDH APAD/NBT absorbance; at 2 µM; stronger effect = higher value
Chain of L-lactate dehydrogenase (Plasmodium falciparum (isolate CDC / Honduras)) (Q27743 whole entry, looked up): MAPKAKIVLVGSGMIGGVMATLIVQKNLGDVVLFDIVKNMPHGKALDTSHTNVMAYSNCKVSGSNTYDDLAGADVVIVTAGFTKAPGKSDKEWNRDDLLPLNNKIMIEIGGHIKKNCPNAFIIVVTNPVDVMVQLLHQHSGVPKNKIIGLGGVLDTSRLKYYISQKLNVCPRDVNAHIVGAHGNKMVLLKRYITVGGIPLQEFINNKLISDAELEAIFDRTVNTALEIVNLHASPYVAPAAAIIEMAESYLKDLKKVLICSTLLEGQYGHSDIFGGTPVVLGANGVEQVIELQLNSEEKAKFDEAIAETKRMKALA

[4] = inhibition of 3D7 malaria parasite growth – strain 3D7 (AID 2306);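 also: 0% = DMSO wells and 100% = chloroquine plus artemisinin control wells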; details: P. falciparum 3D7 erythrocytic growth, LDH absorbance, 72 h; at 2 µM; stronger effect = higher value
[5] = target: Plasmodium falciparum protein kinase 6 (PK6, PF3D7_1337100) (UniProt Q8IDW1); test: PfPK6 kinase inhibitors, biochemical, TCAMS library (AID 1159586); details: recombinant PfPK6, Kinase-Glo ATP depletion luminescence
Chain of Plasmodium falciparum protein kinase 6 (PK6, PF3D7_1337100) (Q8IDW1 1-305): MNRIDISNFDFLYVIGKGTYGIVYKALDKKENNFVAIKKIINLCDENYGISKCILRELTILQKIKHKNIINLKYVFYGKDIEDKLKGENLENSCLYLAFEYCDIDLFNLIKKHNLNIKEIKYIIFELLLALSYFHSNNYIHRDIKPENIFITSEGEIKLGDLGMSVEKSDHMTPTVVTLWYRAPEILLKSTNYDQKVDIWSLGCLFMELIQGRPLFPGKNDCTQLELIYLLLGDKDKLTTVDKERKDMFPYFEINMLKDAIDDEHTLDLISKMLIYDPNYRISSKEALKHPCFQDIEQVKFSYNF

[6] = target: Protein kinase 7 (PK7), Plasmodium falciparum 3D7 (PF3D7_0213400) (UniProt Q7YTF7); test: inhibition of Plasmodium PK7 catalytic activity – biochemical, TCAMS antimalarial set, Kinase-Glo luminescence (AID 1159587); details: recombinant PfPK7, Kinase-Glo ATP depletion luminescence
Chain of Protein kinase 7 (PK7), Plasmodium falciparum 3D7 (PF3D7_0213400) (Q7YTF7 1-343): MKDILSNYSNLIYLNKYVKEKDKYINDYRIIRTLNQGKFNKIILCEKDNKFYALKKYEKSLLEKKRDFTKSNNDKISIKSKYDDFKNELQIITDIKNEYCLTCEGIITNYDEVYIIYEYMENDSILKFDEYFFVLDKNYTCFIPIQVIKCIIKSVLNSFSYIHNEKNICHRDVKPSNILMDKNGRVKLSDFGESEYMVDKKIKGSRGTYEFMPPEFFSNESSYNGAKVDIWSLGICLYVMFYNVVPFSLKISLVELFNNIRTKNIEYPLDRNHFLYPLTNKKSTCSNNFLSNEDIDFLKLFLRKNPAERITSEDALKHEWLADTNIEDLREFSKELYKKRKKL

[7] = target: Calcium-dependent protein kinase 4 (Plasmodium falciparum (isolate 3D7)) (UniProt Q8IBS5); test: PfCDPK4 kinase inhibitors, biochemical, TCAMS library (AID 1159588; cut-off not given, nearly all actives have IC50 up to about 0.91 µM); details: recombinant PfCDPK4, Kinase-Glo ATP depletion luminescence
Chain of Calcium-dependent protein kinase 4 (Plasmodium falciparum (isolate 3D7)) (Q8IBS5 whole entry, looked up): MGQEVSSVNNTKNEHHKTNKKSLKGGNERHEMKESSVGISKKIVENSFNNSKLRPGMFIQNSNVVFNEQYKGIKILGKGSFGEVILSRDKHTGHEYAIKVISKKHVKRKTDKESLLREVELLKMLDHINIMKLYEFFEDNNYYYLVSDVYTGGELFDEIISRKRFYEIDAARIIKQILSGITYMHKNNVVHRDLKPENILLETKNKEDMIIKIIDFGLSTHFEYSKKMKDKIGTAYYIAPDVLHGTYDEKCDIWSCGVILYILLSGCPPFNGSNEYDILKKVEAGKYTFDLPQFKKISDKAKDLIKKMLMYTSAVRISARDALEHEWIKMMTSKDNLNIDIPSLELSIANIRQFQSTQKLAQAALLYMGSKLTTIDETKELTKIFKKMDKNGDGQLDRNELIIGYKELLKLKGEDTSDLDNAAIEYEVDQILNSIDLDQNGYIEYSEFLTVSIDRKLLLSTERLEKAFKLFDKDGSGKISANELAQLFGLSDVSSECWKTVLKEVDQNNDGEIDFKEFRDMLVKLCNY

[8] = system: Aerobactin synthetase IucA (Klebsiella pneumoniae); test: IucA aerobactin synthetase inhibitors, biochemical, Tocris library, absorbance (AID 1345561); details: purified IucA enzyme assay, absorbance (OD) read-out; stronger effect = lower value;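 tested at 8 µM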;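 also: 100% = enzyme without compound and 0% = no enzyme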
[9] = viability rescue of complex I mutant cybrids, primary screen, cell-based, galactose medium, ATP luminescence (AID 1645843;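 active = z-score of at least 1.8 in each of two replicates, scored against plate mean and spread of sample wells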;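 also: positive z means more ATP and so rescue of galactose-driven cybrid death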); details: complex I mutant cybrid cells, 72 h, stronger effect = higher value
[10] = growth inhibition of DIPG glioma cells, dose response, cell-based, SU-DIPG-XIII, MIPE4.0, CellTiter-Glo, qHTS (AID 1347061; cut-off not given, nearly all actives have AC50 up to about 37 µM;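 also: cells exposed to compound for 48 hours before readout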); details: SU-DIPG-XIII viability, CellTiter-Glo ATP luminescence
[11] = growth inhibition of DIPG glioma cells, dose response, cell-based, SU-DIPG-IV, MIPE4.0, CellTiter-Glo, qHTS (AID 1347063; cut-off not given, nearly all actives have AC50 up to about 30 µM;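 also: compound exposure lasted 48 hours before the viability readout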); details: SU-DIPG-IV viability, CellTiter-Glo ATP luminescence
[12] = target: NAD(+) hydrolase SARM1 (Homo sapiens) (UniProt Q6SZW1); test: SARM1 TIR NADase inhibitors, cell lysate, NAD-Glo luminescence (AID 1508614;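 active = compound whose remaining NAD level is above about 45 nM, limit read from the data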;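 also: higher remaining NAD means stronger inhibition of SARM1 NADase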); details: SAM-TIR HEK293T lysate NADase, at 1 µM, stronger effect = higher value
Chain of NAD(+) hydrolase SARM1 (Homo sapiens) (Q6SZW1 whole entry, looked up): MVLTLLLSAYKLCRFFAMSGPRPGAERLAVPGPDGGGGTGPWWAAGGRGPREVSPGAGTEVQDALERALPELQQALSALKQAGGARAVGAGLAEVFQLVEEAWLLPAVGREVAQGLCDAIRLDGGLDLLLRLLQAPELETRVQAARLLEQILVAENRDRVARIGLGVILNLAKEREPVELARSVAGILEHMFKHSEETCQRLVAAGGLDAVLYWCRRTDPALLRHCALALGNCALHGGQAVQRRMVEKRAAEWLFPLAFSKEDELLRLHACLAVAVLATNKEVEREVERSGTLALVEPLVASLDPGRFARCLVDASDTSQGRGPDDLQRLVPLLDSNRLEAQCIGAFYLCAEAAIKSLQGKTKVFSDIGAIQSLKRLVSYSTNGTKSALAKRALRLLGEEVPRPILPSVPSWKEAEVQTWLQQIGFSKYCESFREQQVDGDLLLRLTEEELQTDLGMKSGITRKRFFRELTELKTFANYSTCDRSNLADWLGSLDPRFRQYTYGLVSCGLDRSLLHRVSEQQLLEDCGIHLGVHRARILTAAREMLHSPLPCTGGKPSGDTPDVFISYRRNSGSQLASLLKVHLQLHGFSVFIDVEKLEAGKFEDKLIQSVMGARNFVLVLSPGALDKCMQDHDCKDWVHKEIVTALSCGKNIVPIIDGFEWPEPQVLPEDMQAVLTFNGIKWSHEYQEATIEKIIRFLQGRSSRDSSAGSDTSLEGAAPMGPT

CC(Cc1ccc(OCCCCOc2ccccc2)cc1)NCCC1CCCN1C (stereo not drawn)
inactive: inhibition [3] 3% | outcome [5] | outcome [6] | outcome [7]
active: growth inhibition [1] 98% | inhibition [2] 100% | growth inhibition [4] 99%

O=C1COc2ccccc2N1CCN1CCC(NCc2ccc(-c3cccs3)cc2)CC1
active: growth inhibition [4] 87%
inactive: growth inhibition [1] 18% | inhibition [2] 37% | inhibition [3] -4% | outcome [5] | outcome [6] | outcome [7]

COc1cc(/C=C/C(=O)NC2CCC(CN3CCC(c4c[nH]c5ccccc45)CC3)CC2)ccc1O (stereo not drawn)
inactive: growth inhibition [1] 45% and 44% | inhibition [2] 11% and 19% | inhibition [3] -8% and -2% | outcome [5] | outcome [6] | outcome [7]
active: growth inhibition [4] 98% and 99%

C[C@H](Cc1ccc(OCCCCCCOc2ccccc2)cc1)NC[C@@H](O)c1cc(Br)no1
inactive: inhibition [2] 21% | inhibition [3] 5% | outcome [5] | outcome [6] | outcome [7]
active: growth inhibition [1] 70% | growth inhibition [4] 94%

CCC(C)(C)N[C@@H](C)[C@@H](O)c1ccc(C(F)(F)F)cc1
active: growth inhibition [1] 90% | growth inhibition [4] 97%
inactive: inhibition [3] 2% | outcome [5] | outcome [6] | outcome [7]

O=C(NC1CCC(CN2CCC(c3c[nH]c4ccccc34)CC2)CC1)c1cc(-c2ccccc2Cl)oc1C(F)(F)F (stereo not drawn)
active: growth inhibition [4] 99%
inactive: growth inhibition [1] 7% | inhibition [2] 24% | inhibition [3] 4% | outcome [5] | outcome [6] | outcome [7]

CCCCCCCn1c(=O)c(C(=O)Nc2c(C)cccc2C)c(O)c2ccccc21
inactive: growth inhibition [1] 42% | inhibition [2] 6% | inhibition [3] -2% | outcome [5] | outcome [6] | outcome [7]
active: growth inhibition [4] 90%

COc1ccc(C(=O)c2ccc3[nH]cc(C4=CCN(C)CC4)c3c2)cc1
active: growth inhibition [1] 55% | growth inhibition [4] 88%
inactive: inhibition [3] 4% | outcome [5] | outcome [6] | outcome [7]

CC(C)NC(=O)Cn1cc(C2CCN(CC3CCN(C(=O)/C=C/c4ccc(Cl)c(Cl)c4)CC3)CC2)c2ccccc21
active: growth inhibition [1] 55% | growth inhibition [4] 97%
inactive: inhibition [2] 31% | inhibition [3] -2% | outcome [5] | outcome [6] | outcome [7]

CC(=O)Nc1ccc(CN2CCC(N(C)c3cc(NC(=O)c4cccc(F)c4)ccn3)CC2)cc1
inactive: growth inhibition [1] -1% | inhibition [2] 4% | inhibition [3] 2% | outcome [5] | outcome [6] | outcome [7]
active: growth inhibition [4] 85%

CS(=O)(=O)Nc1ccc(Cc2noc(-c3ccc4[nH]cc(CCN)c4c3)n2)cc1
inactive: remaining activity [8] 103%
0.895 (inactive) and 2.6 (active): z-score [9]

CC[C@H]1CN2CC[C@H]1C[C@H]2[C@H](O)c1cc(-c2ccc3ccccc3c2)nc2ccc(OC)cc12
inactive: inhibition [2] 49% | inhibition [3] -3% | outcome [5] | outcome [6] | outcome [7]
active: growth inhibition [1] 99% | growth inhibition [4] 99%

CCC1=C[C@@H]2CN(C1)Cc1c([nH]c3ccccc13)[C@@](C(=O)OC)(c1cc3c(cc1OC)N(C)[C@H]1[C@@](O)(C(=O)OC)[C@H](O)[C@]4(CC)C=CCN5CC[C@]31[C@@H]54)C2
inactive: inhibition [3] -1% | outcome [5] | outcome [6] | outcome [7]
active: growth inhibition [1] 99% | growth inhibition [4] 98%

CC(C)CNCc1cccc(-c2ccc(CN(C(=O)c3cccs3)C3CCN(Cc4ccccc4)CC3)cc2)c1
active: growth inhibition [4] 85%
inactive: growth inhibition [1] 40% | inhibition [2] 22% | inhibition [3] 3% | outcome [5] | outcome [6] | outcome [7]

CN(c1cc(NC(=O)c2ccc(F)cc2)ccn1)C1CCN(Cc2cccc(C#N)c2)CC1
inactive: inhibition [3] 1% | outcome [5] | outcome [6] | outcome [7]
active: growth inhibition [1] 83% | inhibition [2] 73% | growth inhibition [4] 97%

O=C(Nc1cc(C(F)(F)F)cc(C(F)(F)F)c1)N1CCC(CN2CCC(c3c[nH]c4ccccc34)CC2)CC1
inactive: inhibition [2] 42% | inhibition [3] -1% | outcome [5] | outcome [6] | outcome [7]
active: growth inhibition [1] 99% | growth inhibition [4] 100%

O=[N+]([O-])c1ccc(Oc2c(Cl)cc(S(=O)(=O)NC3CCC(CN4CCC(c5c[nH]c6ccccc56)CC4)CC3)cc2Cl)c(Cl)c1 (stereo not drawn)
active: growth inhibition [1] 64% | growth inhibition [4] 100%
inactive: inhibition [2] 30% | inhibition [3] -4% | outcome [5] | outcome [6] | outcome [7]

O=C(/C=C/c1ccc(Cl)c(Cl)c1)N1CCC(CN2CCC(c3c[nH]c4cc(C(F)(F)F)ccc34)CC2)CC1
inactive: growth inhibition [1] 38% | inhibition [2] 6% | inhibition [3] -5% | outcome [5] | outcome [6] | outcome [7]
active: growth inhibition [4] 99%

CC(C)CNCc1ccc(-c2cccc(CN(C(=O)CCC3CCCC3)C3CCN(Cc4ccccc4)CC3)c2)cc1
active: growth inhibition [1] 92% | inhibition [2] 62% | growth inhibition [4] 101%
inactive: inhibition [3] -7% | outcome [5] | outcome [6] | outcome [7]

CCOC(=O)c1cncn1[C@H](C)c1ccccc1
inactive: remaining activity [8] 122% | outcome [10] | outcome [11] | remaining NAD [12] 10 nM | z-score [9] -0.35

CN1CC=C(c2c[nH]c3ccc(C(=O)c4nccs4)cc23)CC1
active: growth inhibition [1] 73% | growth inhibition [4] 89%
inactive: inhibition [3] 7% | outcome [5] | outcome [6] | outcome [7]

O=C(NC1CCC(CN2CCC(c3c[nH]c4ccccc34)CC2)CC1)c1cc(-c2ccccc2Cl)n(-c2cccc(Cl)c2)n1 (stereo not drawn)
inactive: growth inhibition [1] 24% | inhibition [3] 4% | outcome [5] | outcome [6] | outcome [7]
active: inhibition [2] 58% | growth inhibition [4] 95%

CS(=O)(=O)Nc1ccc2c(C3CCN(CC4CCN(C(=O)/C=C/c5ccc(Cl)c(Cl)c5)CC4)CC3)c[nH]c2c1
active: growth inhibition [1] 70% | growth inhibition [4] 99%
inactive: inhibition [2] 28% | inhibition [3] -3% | outcome [5] | outcome [6] | outcome [7]

O=C(/C=C/c1ccc(F)c(C(F)(F)F)c1)N1CCC(CN2CCC(c3c[nH]c4ccccc34)CC2)CC1
active: growth inhibition [4] 98%
inactive: growth inhibition [1] 1% | inhibition [2] 23% | inhibition [3] 2% | outcome [5] | outcome [6] | outcome [7]

NC(N)=NC(=O)Nc1ccc([N+](=O)[O-])c(Cl)c1
active: growth inhibition [4] 90%
inactive: growth inhibition [1] 12% | inhibition [3] -10% | outcome [5] | outcome [6] | outcome [7]
